Data from article PMC4336329 (PLoS ONE, 2015).
About 14,000 (4.5%) of roughly 310,000 compounds showed an effect of 50% or more. Effects have a minus sign here. The sample as a whole holds a higher share of strong results than the screen did.

target: human ether-à-go-go-related gene (hERG) potassium channel (human, UniProt Q12809); assay: primary screen, population patch clamp on CHO cells stably expressing hERG; higher = less effect of the substance
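Also: peak tail current of the secondary pulse compared with the same well before compound.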

Chain of human ether-à-go-go-related gene (hERG) potassium channel (Q12809 whole entry, looked up): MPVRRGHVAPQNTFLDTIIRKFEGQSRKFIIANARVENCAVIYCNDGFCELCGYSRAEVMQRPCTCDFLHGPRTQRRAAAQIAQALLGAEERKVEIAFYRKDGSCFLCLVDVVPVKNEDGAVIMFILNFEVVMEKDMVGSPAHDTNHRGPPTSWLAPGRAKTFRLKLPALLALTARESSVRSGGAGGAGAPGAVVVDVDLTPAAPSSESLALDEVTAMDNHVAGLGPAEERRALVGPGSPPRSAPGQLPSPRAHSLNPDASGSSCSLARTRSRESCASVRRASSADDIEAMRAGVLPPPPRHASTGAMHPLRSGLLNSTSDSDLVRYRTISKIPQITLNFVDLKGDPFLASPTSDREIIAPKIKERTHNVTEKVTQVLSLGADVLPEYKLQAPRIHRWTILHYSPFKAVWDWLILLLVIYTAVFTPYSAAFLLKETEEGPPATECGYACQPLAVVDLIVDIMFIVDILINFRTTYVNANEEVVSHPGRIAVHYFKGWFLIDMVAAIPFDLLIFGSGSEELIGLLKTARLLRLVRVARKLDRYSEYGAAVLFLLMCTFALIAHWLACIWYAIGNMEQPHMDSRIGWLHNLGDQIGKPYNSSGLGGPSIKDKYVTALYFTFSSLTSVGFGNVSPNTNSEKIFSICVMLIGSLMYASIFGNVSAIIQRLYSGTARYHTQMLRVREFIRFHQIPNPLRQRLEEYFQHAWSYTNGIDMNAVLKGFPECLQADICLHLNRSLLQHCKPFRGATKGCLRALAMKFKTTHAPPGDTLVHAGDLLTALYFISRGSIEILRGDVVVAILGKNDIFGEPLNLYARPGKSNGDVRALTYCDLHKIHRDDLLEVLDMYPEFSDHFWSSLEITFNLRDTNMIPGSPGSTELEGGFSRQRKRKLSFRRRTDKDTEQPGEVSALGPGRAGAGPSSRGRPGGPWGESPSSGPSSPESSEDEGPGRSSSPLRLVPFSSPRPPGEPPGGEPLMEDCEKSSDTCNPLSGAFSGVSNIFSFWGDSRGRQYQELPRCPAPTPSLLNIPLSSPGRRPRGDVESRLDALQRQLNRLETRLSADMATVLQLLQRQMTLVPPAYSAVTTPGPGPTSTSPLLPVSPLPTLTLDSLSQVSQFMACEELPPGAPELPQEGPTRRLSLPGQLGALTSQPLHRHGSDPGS

| Structure (SMILES) | hERG current change (%, negative = inhibition) at 10uM [%] |
| --- | --- |
| CC1=Nc2ccccc2/C1=C/c1sc(=N)n(-c2nccs2)c1O | 10.5 |
| COCCNC(=O)c1cc2c(=O)n3cccc(C)c3nc2n(Cc2ccncc2)c1=N | -70 |
| CC(C(=O)NCC1CCCO1)n1cccc1C(=O)c1ccccc1 (stereo not shown) | 15.1 |
| COc1ccc(C(=O)Nc2nc3ccccc3[nH]2)cc1S(=O)(=O)N1CCCC1 | -52.8 |
| COc1ccc(OCC(=O)N2CCC(n3nccc3NC(=O)C3CC3)CC2)cc1 | 1.44 |
| Cc1c(NN=C(C#N)C#N)c(=O)n(-c2ccccc2)n1C | 13.5 |
| Cc1ccccc1C(=O)Nc1ccnn1C1CCN(Cc2ccc(CO)o2)CC1 | -1.16 |
| Cc1ccc(-n2nc(C)c(NS(=O)(=O)c3ccccc3)c2C)cc1C | -16.9 |
| COCC(=O)N1CCCC(N(C)CCc2ccc(OC)c(OC)c2)C1 (stereo not shown) | 8.28 |
| Cc1nonc1CC(=O)N1CCCC(C(=O)c2cccc(C(F)(F)F)c2)C1 (stereo not shown) | -56.2 |
| Cc1cc(OCC(=O)N2CCC(C(N)=O)CC2)c2c(C)cc(=O)oc2c1 | 15.6 |
| O=C(C1CCN(S(=O)(=O)c2cnc[nH]2)CC1)N1CCN(Cc2ccc3c(c2)OCO3)CC1 | 0.674 |
| CCN(CC(=O)Nc1ccccc1C(F)(F)F)C(=O)CCOc1ccc(C)cc1 | -13.1 |
| CCSc1ccc2nnc(-c3cccc(F)c3)n2n1 | -33.6 |
| COc1ccccc1N1CCN(Cc2cn[nH]c2-c2ccc(F)cc2)CC1 | -55.3 |
| Cc1nn(-c2ccccc2)c2c1C(c1ccc(F)cc1F)C(C#N)=C(N)O2 (stereo not shown) | -9.42 |
| Cl.O=C(CNC1=NCCC1)c1ccc(Cl)cc1 | -12.2 |
| CCC(Sc1nnc(C)c(=O)[nH]1)C(=O)Nc1cccc2ccccc12 (stereo not shown) | 10 |
| COC(=O)c1ccccc1S(=O)(=O)N1CCC(C(=O)OCc2cccc(OC)c2OC)CC1 | -13.5 |
| CCOC(=O)C1C(=O)C=C(c2ccc([N+](=O)[O-])cc2)CC1c1ccccc1 (stereo not shown) | -63.5 |
| COC(=O)c1ccc(NC(=O)COc2ccc(S(=O)(=O)N3CCCCC3)cc2)cc1 | -9.57 |
| O=C1c2ccc(Oc3ccc([N+](=O)[O-])cc3)cc2C(=O)N1CCO | -52.8 |
| Cc1ccc(CNC(=O)C(c2ccccc2)c2ccccc2)cc1 | -64 |
| Cn1c(=O)[nH]c(=O)c2c1nc(N1CCOCC1)n2CC(O)COc1ccccc1 (stereo not shown) | 6.81 |
| CN(C)CCCNc1ncnc2scc(-c3ccccc3)c12.O=C(O)C(=O)O | -27.9 |
| O=C(CC1NCCNC1=O)Nc1ccc(Oc2ccccc2)cc1 (stereo not shown) | 25.6 |
| CC(C)OCCCNc1ncnc2c1[nH]c1ccc(F)cc12 | -2.39 |
| CC(C)N(CCn1cnc2c([nH]c3ccccc32)c1=O)C(C)C | -68.1 |

| Structure (SMILES) | hERG current change (%, negative = inhibition) at 10uM [%] |
| --- | --- |
| Cc1ccc(-c2ccc(S(=O)(=O)N3CC(C)OC(C)C3)cc2)cc1 (stereo not shown) | 18.7 |
| CCn1cc(CN2CCC(n3nccc3NC(=O)CCc3ccccc3)CC2)cn1 | 2.28 |
| Cc1[nH]c2ccc(OC(F)(F)F)cc2c1CCNCc1ccc(Cl)cc1.O=C(O)C(=O)O | -34.5 |
| CCOc1ccccc1NC(=O)c1cccc(NC(=O)CC(c2ccccc2)c2ccccc2)c1 | -67.1 |
| NC(=S)c1cnn2c(-c3cccc(C(F)(F)F)c3)ccnc12 | 14.2 |
| O=C(NCCCN=C1NS(=O)(=O)c2ccccc21)c1ccco1 | -10 |
| Cc1ccc(CN2CCSc3ccc(C(=O)N4CCN(c5ncccn5)CC4)cc32)cc1 | 19 |
| Cc1ccc(NC(=S)N(CCCN2CCOCC2)Cc2ccco2)cc1 | 4.36 |
| CC(=O)N[C@H]1C(O)O[C@H](CO)[C@@H](O)[C@@H]1O (stereo partly shown) | 9.71 |
| CCN(CC)CCNC(=O)C(=O)Nc1ccc2c(c1)N(S(=O)(=O)c1cccs1)CCC2 | -78.2 |
| O=C(CCN1c2ccccc2Sc2ccccc21)OCc1nnc(-c2ccccc2)o1 | 5.92 |
| COc1cccc2cc(C(=O)NCCc3ccccc3)oc12 | -20.1 |
| COc1ccc(OCc2nc(N)nc(Nc3ccccc3)n2)cc1 | -4.98 |
| O=C(CSc1ncnc2c1cnn2-c1ccc(Cl)cc1)NCc1ccc2c(c1)OCO2 | 13.7 |
| CCOC(=O)c1cnn(Cc2ccccc2Cl)c1N | -11 |
| O=S(=O)(c1ccc(Br)cc1)N1CCCN(Cc2cccc(F)c2)CC1 | -17.9 |
| Brc1ccc(-c2c[n+]3c(n2-c2ccccc2)SCC3)cc1.[Br-] | -49.4 |
| CC1CCN(S(=O)(=O)N2CCC(C(=O)NCCc3ccccc3)CC2)CC1 | 2.8 |
| CCOC(=O)c1c(-c2ccccc2)oc2ccc(O)c(CN3CCOCC3)c12 | -37 |
| CCC1CCCCN1C(=O)c1cc(COc2ccc3ncccc3c2)on1 (stereo not shown) | 0.129 |
| CCOc1[nH]n(-c2ccc(Cl)cc2)c(=O)c1C=NCc1cccnc1 | -42.1 |
| COc1ccc(CCNC(=O)Cn2nc(C)n3nc(-c4ccccc4)cc3c2=O)cc1OC | 2 |
| O=C1C=C(c2ccc(CO)cc2)C[C@@H](c2ccc3c(c2)OCO3)C1 | -44.3 |
| CN1C[C@@H]2C(c3ccccc3)C3(c4ccc(C#N)cc4)CC2(C3)[C@H]1c1ccccc1 (stereo partly shown) | -32.5 |
| CCCn1c(=N)c(S(=O)(=O)c2ccccc2)cc2c(=O)n3cccc(C)c3nc21 | 0.577 |
| COc1ccc(-c2csc3ncnc(N4CCN(c5ccc(OC)cc5)CC4)c23)cc1 | -11.2 |
| Cc1cc(C)cc(NC(=O)N2C3CCCC2CC(NC(=O)C2CC2)C3)c1 (stereo not shown) | 17 |
